Results reported in ChEMBL document CHEMBL3988442, “University of Dundee, Small-Polar-MMV Screening Library” (2021).
For part of these data: Potency and affinity values are given separately.

Legend:
Parameters in all cases: scale not given: direction of the effect not stated beside the values
[1] = target: Protein translocase subunit SecA (Escherichia coli (strain K12)) (UniProt P10408); experiment: Assay to Identify E. coli SecA ATPase Inhibitors; format: functional; details: 30 µM
[2] = target: T1, Ubiquitin-activating enzyme e1, putative (Leishmania donovani (strain BPK282A1)) (UniProt E9BSI1); experiment: Leishmania donovani Ubiquitin Activating Enzyme (LdE1); format: functional; details: 30 µM
T1 sequence (whole entry): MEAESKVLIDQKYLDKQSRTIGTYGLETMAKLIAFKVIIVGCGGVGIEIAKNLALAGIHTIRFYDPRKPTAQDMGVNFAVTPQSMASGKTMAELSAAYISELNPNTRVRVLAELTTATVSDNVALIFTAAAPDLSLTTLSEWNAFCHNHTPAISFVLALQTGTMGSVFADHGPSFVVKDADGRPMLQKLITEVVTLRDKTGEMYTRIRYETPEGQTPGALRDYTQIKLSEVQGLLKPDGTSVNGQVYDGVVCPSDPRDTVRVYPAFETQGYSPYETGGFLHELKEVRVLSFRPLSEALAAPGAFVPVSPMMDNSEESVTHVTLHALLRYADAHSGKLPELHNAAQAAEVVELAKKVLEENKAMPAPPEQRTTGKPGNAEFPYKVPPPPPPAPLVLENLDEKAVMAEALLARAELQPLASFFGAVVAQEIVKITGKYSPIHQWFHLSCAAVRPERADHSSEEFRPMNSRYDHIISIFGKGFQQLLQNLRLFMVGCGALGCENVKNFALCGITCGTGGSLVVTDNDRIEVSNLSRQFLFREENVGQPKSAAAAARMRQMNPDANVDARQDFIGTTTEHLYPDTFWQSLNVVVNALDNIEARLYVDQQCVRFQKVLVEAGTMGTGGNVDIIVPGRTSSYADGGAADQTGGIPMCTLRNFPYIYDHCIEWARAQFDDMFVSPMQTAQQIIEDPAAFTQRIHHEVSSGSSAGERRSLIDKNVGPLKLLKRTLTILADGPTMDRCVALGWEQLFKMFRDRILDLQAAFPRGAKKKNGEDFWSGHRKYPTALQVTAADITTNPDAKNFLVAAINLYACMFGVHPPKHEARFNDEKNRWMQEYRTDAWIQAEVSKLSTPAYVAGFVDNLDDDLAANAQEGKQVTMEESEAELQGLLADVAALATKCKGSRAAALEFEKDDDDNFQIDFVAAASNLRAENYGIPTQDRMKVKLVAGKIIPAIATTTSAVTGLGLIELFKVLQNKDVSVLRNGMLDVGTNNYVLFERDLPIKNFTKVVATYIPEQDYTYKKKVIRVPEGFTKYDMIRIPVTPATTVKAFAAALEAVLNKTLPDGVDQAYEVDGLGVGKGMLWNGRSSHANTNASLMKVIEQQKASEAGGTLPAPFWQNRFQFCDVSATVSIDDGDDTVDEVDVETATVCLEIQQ

[3] = target: AMP-activated protein kinase, AMPK (Homo sapiens) (UniProt P54646+O43741+P54619+Q9UGJ0+Q9Y478+Q13131+Q9UGI9); experiment: AMP-dependent Kinase enzyme assay. An in vitro enzyme assay that detects ADP turnover that is directly proportional to AMPK activity. This uses naive AMPK that is activated during the assay with MK-8722; format: functional; details: 30 µM
[4] = target: Sialic acid-binding Ig-like lectin 9 (Homo sapiens) (UniProt Q9Y336); experiment: Hs-Siglec9 ALPHAscreen SOP 20170721; details: 10 µM
Sequence of Sialic acid-binding Ig-like lectin 9 (Homo sapiens) (Q9Y336 whole entry): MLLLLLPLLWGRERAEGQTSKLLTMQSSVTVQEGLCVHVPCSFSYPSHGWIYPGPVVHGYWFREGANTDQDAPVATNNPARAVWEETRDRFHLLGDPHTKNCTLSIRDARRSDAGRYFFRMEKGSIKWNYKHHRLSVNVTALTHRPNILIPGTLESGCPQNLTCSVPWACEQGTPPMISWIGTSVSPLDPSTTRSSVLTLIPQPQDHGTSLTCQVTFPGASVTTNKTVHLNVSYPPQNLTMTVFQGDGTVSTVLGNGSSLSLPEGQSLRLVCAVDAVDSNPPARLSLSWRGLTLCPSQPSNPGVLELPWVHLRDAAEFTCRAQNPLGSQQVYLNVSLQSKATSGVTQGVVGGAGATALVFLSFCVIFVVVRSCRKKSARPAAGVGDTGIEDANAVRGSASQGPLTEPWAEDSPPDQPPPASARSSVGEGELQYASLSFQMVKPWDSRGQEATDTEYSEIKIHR

Trypanosoma cruzi = experiment: Trypanosoma cruzi phosphomannomutase and mannose-1-phosphate guanylyltransferase assay; format: functional; details: 10 µM
[5] = target: T2, Arginase-2, mitochondrial (Homo sapiens) (UniProt P78540); experiment: in vitro enzyme assay to detect the production of urea directly proportional to the activity of Arginase II; format: functional; details: 33.3 µM; further: in the data most compounds retested in dose-response had high values
T2 sequence (whole entry): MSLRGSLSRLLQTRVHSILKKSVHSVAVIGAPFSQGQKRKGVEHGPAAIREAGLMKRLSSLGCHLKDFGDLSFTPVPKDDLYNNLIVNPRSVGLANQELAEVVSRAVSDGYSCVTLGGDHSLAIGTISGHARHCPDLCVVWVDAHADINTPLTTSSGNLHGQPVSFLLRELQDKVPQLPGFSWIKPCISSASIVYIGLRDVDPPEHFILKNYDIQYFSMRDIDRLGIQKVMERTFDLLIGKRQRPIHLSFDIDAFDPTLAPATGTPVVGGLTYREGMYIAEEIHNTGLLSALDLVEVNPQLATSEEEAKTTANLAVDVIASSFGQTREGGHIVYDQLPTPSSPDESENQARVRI

[6] = target: T3, Proteasome subunit beta (Trypanosoma cruzi) (UniProt O96673); experiment: Trypanosoma cruzi proteasome chymotrypsin-like activity (TcProtChymo) assay.; further: in the data most compounds retested in dose-response had high values; format: functional; details: 9.37 µM
T3 sequence (whole entry): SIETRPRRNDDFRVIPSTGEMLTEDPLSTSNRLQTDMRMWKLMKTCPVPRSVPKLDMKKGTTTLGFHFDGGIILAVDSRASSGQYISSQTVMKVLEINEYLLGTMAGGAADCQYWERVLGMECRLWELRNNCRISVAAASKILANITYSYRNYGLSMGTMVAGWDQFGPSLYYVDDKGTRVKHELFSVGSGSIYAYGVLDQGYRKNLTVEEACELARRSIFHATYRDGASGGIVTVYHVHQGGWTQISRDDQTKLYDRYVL

Homo sapiens = species on record: Homo sapiens; experiment: To identify inhibition of the IFN signalling (Jak-Stat) pathway via expression of an eGFP reporter gene under the control of an IFN-stimulated response element (ISRE) containing MxA promoter.; format: functional; details: 30 µM
[7] = target: T4, Tyrosyl-tRNA synthetase, putative (Trypanosoma cruzi (strain CL Brener)) (UniProt Q4DSP6); experiment: Trypanosoma cruzi tyrosyl tRNA synthetase (TcYRS) _High Tyrosine SOP; format: functional; details: 30 µM; further: in the data most compounds retested in dose-response had high values
T4 sequence (whole entry): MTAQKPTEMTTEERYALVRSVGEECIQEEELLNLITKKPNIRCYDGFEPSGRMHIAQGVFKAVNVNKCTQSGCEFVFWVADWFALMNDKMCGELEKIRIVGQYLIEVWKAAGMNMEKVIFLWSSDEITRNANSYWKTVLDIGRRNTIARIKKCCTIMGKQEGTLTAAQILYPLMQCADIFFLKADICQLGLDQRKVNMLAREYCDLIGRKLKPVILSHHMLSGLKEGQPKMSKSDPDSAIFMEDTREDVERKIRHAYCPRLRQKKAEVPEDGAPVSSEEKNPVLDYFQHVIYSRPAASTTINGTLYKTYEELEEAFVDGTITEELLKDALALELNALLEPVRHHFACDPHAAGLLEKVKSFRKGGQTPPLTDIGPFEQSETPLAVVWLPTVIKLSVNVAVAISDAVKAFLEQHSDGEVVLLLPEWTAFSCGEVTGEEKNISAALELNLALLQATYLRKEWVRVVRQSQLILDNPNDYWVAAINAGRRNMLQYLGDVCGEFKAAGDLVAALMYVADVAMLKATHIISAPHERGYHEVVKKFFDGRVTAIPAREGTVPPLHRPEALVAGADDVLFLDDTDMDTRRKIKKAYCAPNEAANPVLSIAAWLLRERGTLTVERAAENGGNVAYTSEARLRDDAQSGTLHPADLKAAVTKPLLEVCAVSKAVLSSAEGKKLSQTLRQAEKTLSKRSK

[8] = target: T4, Tyrosyl-tRNA synthetase, putative (Trypanosoma cruzi (strain CL Brener)); experiment: Trypanosoma cruzi tyrosyl tRNA synthetase (TcYRS) SOP; format: functional; details: 30 µM
[9] = target: Chromo domain-containing protein 1 (Saccharomyces cerevisiae (strain ATCC 204508 / S288c) (Baker's yeast)) (UniProt P32657); experiment: ScCHD-1 Enzyme Inhibition Assay; format: functional; details: 30 µM; further: in the data most compounds retested in dose-response had high values
Sequence of Chromo domain-containing protein 1 (Saccharomyces cerevisiae (strain ATCC 204508 / S288c) (Baker's yeast)) (P32657 whole entry, the tested form may be a part): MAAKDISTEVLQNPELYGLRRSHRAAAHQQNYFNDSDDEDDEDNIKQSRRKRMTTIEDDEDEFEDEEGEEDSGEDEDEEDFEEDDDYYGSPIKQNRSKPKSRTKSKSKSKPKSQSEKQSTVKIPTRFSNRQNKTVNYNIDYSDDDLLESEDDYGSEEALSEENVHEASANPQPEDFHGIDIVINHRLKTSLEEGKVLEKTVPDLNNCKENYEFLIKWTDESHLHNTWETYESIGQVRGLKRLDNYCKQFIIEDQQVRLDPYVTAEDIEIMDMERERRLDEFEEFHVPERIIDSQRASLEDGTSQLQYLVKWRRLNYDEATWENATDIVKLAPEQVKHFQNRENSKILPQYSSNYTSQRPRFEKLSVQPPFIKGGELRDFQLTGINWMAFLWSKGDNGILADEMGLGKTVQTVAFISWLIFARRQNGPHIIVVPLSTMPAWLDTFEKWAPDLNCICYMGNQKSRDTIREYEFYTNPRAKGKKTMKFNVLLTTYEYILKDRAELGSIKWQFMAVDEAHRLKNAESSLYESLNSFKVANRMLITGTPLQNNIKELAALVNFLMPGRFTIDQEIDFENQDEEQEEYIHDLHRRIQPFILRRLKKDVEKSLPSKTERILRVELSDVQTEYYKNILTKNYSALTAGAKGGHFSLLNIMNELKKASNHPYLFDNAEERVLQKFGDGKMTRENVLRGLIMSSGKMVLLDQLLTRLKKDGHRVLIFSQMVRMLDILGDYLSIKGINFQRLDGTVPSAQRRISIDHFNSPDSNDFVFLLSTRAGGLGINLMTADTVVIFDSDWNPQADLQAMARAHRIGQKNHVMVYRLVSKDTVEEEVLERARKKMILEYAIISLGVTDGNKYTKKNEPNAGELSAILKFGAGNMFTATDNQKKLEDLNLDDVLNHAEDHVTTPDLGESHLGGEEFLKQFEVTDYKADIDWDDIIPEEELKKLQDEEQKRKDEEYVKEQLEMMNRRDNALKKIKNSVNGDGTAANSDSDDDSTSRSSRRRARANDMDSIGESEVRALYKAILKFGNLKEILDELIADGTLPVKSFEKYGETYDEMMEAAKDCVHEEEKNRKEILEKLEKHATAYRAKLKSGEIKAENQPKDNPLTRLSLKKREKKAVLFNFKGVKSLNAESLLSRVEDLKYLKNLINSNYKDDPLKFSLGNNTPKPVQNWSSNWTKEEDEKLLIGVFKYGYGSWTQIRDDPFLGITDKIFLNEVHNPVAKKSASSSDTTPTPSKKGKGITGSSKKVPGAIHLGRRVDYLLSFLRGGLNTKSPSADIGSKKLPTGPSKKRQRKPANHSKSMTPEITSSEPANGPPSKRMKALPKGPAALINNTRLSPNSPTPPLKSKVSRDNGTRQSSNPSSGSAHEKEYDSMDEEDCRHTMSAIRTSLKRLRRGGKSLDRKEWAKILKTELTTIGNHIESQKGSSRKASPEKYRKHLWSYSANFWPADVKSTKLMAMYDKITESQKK

Sequence of Protein translocase subunit SecA (Escherichia coli (strain K12)) (P10408 whole entry): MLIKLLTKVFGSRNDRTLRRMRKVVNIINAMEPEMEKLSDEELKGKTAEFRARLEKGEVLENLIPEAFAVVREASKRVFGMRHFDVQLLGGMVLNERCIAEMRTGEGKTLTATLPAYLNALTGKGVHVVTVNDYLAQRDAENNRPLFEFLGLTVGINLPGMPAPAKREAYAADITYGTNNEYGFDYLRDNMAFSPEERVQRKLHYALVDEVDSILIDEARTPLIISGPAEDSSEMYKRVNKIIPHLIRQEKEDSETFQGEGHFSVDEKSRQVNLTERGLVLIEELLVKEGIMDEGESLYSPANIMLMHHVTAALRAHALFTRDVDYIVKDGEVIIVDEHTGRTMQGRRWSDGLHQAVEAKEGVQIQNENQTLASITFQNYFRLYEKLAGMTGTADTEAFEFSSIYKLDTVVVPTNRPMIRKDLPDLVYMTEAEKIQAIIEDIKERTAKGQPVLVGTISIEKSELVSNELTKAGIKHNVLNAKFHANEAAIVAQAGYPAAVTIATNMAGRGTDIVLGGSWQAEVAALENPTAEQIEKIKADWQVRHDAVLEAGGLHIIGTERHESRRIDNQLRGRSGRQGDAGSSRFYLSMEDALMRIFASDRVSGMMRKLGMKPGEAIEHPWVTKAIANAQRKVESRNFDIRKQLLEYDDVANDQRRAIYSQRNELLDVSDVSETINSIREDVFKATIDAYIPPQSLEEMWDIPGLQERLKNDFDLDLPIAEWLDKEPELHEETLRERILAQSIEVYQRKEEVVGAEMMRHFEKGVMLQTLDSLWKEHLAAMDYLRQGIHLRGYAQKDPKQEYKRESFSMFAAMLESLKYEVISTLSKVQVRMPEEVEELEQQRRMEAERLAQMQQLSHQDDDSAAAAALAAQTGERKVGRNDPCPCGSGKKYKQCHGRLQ

Row | SMILES | Percent Effect [1] | Percent Effect [2] | Percent Effect [3] | Percent Effect [4] | Percent Effect (Trypanosoma cruzi) | Percent Effect [5] | Percent Effect [6] | Percent Effect (Homo sapiens) | Percent Effect [7] | Percent Effect [8] | Percent Effect [9]
1 | O=C(Nc1cccc(OCc2ccc(F)cc2)c1)C1COCCO1 (stereo unspecified) | -4.66% | -8% | 0.674% | -3.67% | -1.27% | 1.04% | 14.3% | 5.69% | -8.2% | -3.7% | -0.73%
2 | COC(=O)c1ccc(N2CCN(C(=O)c3cc(C)on3)C(C)C2)cc1 (stereo unspecified) | -1.64% | 12.7% | 13.9% | 10.2% | -3.87% | 0.76% | 9.42% | 7.47% | -2.46% | 3.8% | -6.13%
3 | CC(=O)N(Cc1ncc(C)o1)C1CCN(Cc2noc(C)n2)C1 (stereo unspecified) | -3.16% | 26% | -5.5% | -2.16% | 6.76% | -3.16% | 11.9% | 1.88% | 8.57% | 30.6% | 2.25%
4 | CN(Cc1nc(C2CC2)no1)C1CCCN(c2cccnn2)C1 (stereo unspecified) | -1.65% | -17.7% | 11.7% | 7.67% | 1.6% | 1.14% | -0.573% | -0.447% | 6.4% | 3.8% | 4.91%
5 | Cc1nc(Cn2nc(C3CCNCC3)n(Cc3ccccc3)c2=O)no1 | -0.936% | 5.41% | 0.118% | 2.54% | -4.25% | -4.29% | 12.1% | 26.5% | 3.7% | 4.88% | -4.29%
6 | Cc1cc(C(=O)N2C[C@@H]3[C@@H](C2)OCC(=O)N3CC2CC2)no1 | -1.71% | -31.2% | 5.62% | 6.36% | -6.98% | -16.6% | 4.49% | 6.95% | -54.8% | -90.1% | 0.00283%
